Laboratory results as given in ChEMBL document CHEMBL1961873, “Compounds: GSK PKIS; Assays: Nanosyn kinase panel” (2012).

What was measured:
[1] = biological target: Serine/threonine-protein kinase MARK2 (Homo sapiens) (UniProt Q7KZI7); conditions: at 1 µM
[2] = biological target: PAS domain-containing serine/threonine-protein kinase (Homo sapiens) (UniProt Q96RG2); conditions: at 0.1 µM
[3] = biological target: PAS domain-containing serine/threonine-protein kinase (Homo sapiens) (UniProt Q96RG2); conditions: at 1 µM
[4] = biological target: Phosphorylase b kinase gamma catalytic chain, skeletal muscle/heart isoform (Homo sapiens) (UniProt Q16816); conditions: at 0.1 µM
Phosphorylase b kinase gamma catalytic chain, skeletal muscle/heart isoform (Homo sapiens), sequence (Q16816 whole entry, looked up, canonical isoform): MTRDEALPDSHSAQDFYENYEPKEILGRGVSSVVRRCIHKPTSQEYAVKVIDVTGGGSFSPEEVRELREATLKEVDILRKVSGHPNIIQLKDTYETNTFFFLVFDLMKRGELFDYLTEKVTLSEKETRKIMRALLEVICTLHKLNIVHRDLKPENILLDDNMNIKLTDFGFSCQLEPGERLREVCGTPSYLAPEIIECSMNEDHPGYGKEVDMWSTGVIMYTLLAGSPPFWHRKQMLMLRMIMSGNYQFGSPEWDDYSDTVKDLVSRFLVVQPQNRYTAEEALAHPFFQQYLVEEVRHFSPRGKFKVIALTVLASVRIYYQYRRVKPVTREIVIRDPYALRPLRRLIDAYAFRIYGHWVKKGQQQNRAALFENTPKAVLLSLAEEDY

[5] = biological target: Phosphorylase b kinase gamma catalytic chain, skeletal muscle/heart isoform (Homo sapiens) (UniProt Q16816); conditions: at 1 µM
[6] = biological target: T1, Phosphorylase b kinase gamma catalytic chain, liver/testis isoform (Homo sapiens) (UniProt P15735); conditions: at 0.1 µM
T1 sequence (whole entry): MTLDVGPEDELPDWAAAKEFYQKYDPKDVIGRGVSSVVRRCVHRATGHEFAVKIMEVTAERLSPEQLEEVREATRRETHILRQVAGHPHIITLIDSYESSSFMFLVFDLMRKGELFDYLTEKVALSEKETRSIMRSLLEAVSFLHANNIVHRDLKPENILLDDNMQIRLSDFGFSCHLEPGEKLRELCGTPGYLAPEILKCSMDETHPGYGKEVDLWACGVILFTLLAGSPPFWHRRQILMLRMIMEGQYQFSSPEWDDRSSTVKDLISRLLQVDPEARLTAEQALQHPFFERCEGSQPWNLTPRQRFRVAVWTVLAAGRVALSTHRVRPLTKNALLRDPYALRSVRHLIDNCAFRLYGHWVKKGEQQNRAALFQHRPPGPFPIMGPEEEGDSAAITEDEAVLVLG

[7] = biological target: T1, Phosphorylase b kinase gamma catalytic chain, liver/testis isoform (Homo sapiens); conditions: at 1 µM
[8] = biological target: Serine/threonine-protein kinase pim-1 (Homo sapiens) (UniProt P11309); conditions: at 0.1 µM
Serine/threonine-protein kinase pim-1 (Homo sapiens), sequence (P11309 whole entry, looked up): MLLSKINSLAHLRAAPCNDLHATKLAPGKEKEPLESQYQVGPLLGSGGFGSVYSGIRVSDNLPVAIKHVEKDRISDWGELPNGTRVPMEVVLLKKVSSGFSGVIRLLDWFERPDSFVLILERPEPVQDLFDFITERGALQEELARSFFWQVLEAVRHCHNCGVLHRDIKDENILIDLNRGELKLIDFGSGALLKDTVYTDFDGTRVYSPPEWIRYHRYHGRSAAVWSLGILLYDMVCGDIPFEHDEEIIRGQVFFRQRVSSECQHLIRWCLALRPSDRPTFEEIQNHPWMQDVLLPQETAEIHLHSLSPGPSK

[9] = biological target: Serine/threonine-protein kinase pim-1 (Homo sapiens) (UniProt P11309); conditions: at 1 µM
[10] = biological target: Serine/threonine-protein kinase pim-2 (Homo sapiens) (UniProt Q9P1W9); conditions: at 0.1 µM
Serine/threonine-protein kinase pim-2 (Homo sapiens), sequence (Q9P1W9 whole entry, looked up): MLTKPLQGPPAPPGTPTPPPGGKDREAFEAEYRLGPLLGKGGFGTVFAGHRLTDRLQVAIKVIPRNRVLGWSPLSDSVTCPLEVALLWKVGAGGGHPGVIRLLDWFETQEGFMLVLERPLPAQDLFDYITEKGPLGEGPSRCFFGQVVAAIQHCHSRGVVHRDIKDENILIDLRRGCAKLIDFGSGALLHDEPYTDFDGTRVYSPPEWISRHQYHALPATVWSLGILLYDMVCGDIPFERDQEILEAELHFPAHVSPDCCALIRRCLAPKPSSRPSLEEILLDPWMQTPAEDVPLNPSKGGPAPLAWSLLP

[11] = biological target: Serine/threonine-protein kinase pim-2 (Homo sapiens) (UniProt Q9P1W9); conditions: at 1 µM
[12] = biological target: Serine/threonine-protein kinase pim-3 (Homo sapiens) (UniProt Q86V86); conditions: at 0.1 µM
[13] = biological target: Serine/threonine-protein kinase pim-3 (Homo sapiens) (UniProt Q86V86); conditions: at 1 µM
[14] = biological target: T2, MAP kinase-activated protein kinase 5 (Homo sapiens) (UniProt Q8IW41); conditions: at 0.1 µM
T2 sequence (whole entry): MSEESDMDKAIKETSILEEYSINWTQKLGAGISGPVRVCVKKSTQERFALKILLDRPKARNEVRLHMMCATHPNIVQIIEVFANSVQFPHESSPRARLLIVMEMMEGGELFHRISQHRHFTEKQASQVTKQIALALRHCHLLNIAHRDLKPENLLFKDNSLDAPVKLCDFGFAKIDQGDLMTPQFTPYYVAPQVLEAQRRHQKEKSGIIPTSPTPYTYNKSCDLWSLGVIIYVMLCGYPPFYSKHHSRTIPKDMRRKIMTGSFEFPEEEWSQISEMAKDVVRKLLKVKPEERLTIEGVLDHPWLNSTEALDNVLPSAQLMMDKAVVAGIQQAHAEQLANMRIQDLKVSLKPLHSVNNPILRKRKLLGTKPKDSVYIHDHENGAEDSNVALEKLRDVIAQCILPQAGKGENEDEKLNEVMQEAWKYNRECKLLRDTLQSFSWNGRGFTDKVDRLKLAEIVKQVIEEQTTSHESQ

[15] = biological target: T2, MAP kinase-activated protein kinase 5 (Homo sapiens); conditions: at 1 µM
[16] = biological target: Serine/threonine-protein kinase SIK1 (Homo sapiens) (UniProt P57059); conditions: at 0.1 µM
[17] = biological target: Serine/threonine-protein kinase SIK1 (Homo sapiens) (UniProt P57059); conditions: at 1 µM
[18] = biological target: Serine/threonine-protein kinase SIK2 (Homo sapiens) (UniProt Q9H0K1); conditions: at 0.1 µM
Serine/threonine-protein kinase SIK2 (Homo sapiens), sequence (Q9H0K1 whole entry, looked up): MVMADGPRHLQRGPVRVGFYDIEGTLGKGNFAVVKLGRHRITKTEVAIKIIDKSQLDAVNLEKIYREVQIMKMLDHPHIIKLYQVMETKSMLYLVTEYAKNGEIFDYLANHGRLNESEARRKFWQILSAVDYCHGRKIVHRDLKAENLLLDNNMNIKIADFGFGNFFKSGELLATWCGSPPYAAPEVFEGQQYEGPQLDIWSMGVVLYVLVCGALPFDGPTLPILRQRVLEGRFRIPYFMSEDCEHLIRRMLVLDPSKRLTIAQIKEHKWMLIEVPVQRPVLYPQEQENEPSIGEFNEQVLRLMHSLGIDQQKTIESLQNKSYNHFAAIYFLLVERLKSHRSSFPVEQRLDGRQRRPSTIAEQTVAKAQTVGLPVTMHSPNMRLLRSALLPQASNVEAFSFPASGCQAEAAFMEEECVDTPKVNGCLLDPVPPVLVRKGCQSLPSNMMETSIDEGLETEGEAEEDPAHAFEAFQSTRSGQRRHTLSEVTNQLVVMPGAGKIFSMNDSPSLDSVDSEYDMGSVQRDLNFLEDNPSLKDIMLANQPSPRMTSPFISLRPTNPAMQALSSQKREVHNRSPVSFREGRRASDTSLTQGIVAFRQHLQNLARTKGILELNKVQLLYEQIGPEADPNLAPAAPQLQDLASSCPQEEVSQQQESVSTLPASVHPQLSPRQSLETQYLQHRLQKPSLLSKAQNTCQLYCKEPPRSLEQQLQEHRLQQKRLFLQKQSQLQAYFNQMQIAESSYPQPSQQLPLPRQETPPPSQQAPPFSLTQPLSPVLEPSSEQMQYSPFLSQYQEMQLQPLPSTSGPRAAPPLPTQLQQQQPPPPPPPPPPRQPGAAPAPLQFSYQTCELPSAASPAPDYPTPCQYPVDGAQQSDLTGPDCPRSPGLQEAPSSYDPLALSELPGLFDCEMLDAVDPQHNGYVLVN

[19] = biological target: Serine/threonine-protein kinase SIK2 (Homo sapiens) (UniProt Q9H0K1); conditions: at 1 µM
[20] = biological target: T3, Serine/threonine-protein kinase TBK1 (Homo sapiens) (UniProt Q9UHD2); conditions: at 0.1 µM;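 also: values are the mean TBK1 inhibition, taken from the GSK PKIS screening data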
T3 sequence (whole entry): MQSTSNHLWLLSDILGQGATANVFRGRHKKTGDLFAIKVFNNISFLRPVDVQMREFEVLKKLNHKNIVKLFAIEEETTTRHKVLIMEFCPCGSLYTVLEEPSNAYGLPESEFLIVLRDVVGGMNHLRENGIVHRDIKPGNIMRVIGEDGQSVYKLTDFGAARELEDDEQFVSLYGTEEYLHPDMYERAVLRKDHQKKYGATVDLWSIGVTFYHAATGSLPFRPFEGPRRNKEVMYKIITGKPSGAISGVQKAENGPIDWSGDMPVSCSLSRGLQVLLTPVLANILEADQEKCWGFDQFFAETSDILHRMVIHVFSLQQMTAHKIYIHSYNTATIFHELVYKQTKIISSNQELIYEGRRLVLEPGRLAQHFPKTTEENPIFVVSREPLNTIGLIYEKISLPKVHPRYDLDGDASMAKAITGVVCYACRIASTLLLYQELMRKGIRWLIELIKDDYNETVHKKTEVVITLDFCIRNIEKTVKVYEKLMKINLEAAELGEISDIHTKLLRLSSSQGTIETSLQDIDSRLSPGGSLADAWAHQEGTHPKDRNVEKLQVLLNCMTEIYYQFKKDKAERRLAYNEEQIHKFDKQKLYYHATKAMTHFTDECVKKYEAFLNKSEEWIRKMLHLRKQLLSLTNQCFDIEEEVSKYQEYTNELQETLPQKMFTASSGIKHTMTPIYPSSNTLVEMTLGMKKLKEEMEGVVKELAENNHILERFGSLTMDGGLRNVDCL

PAS domain-containing serine/threonine-protein kinase (Homo sapiens), sequence (Q96RG2 whole entry, the tested form may be a part, canonical isoform): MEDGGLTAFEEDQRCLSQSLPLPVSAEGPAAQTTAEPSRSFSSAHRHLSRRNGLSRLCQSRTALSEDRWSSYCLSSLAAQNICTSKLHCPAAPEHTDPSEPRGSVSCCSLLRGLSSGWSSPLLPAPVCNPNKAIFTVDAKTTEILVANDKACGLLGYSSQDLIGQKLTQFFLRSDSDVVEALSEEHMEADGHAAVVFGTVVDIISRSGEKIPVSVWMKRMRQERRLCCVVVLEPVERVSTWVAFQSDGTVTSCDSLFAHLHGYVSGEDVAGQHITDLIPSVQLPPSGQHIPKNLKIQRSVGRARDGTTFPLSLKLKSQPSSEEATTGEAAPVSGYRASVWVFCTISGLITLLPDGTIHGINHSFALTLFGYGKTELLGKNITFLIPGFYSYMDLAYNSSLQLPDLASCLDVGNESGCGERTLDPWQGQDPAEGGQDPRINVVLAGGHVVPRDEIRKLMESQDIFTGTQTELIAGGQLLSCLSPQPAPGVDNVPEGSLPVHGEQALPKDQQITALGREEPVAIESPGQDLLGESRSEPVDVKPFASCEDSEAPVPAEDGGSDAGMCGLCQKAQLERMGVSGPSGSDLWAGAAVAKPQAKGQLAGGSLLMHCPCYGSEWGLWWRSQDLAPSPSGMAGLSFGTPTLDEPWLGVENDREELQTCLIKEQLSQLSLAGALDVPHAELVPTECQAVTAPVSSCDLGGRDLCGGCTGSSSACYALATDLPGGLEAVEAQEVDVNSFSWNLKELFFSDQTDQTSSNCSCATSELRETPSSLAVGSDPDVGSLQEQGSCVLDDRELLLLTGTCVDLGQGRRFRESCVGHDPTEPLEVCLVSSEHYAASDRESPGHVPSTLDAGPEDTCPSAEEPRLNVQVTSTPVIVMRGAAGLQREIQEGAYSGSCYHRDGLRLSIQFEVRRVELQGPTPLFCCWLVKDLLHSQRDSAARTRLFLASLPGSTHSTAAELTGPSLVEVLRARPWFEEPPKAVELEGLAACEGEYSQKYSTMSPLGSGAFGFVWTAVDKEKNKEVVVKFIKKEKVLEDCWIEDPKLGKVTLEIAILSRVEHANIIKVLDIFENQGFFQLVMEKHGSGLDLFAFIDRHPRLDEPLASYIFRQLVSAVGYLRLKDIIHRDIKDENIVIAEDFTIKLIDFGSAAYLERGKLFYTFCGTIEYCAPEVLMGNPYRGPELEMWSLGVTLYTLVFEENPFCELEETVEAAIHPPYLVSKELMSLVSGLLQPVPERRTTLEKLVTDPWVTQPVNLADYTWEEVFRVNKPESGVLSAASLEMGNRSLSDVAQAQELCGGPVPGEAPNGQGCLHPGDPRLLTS
Serine/threonine-protein kinase MARK2 (Homo sapiens), sequence (Q7KZI7 whole entry, the tested form may be a part): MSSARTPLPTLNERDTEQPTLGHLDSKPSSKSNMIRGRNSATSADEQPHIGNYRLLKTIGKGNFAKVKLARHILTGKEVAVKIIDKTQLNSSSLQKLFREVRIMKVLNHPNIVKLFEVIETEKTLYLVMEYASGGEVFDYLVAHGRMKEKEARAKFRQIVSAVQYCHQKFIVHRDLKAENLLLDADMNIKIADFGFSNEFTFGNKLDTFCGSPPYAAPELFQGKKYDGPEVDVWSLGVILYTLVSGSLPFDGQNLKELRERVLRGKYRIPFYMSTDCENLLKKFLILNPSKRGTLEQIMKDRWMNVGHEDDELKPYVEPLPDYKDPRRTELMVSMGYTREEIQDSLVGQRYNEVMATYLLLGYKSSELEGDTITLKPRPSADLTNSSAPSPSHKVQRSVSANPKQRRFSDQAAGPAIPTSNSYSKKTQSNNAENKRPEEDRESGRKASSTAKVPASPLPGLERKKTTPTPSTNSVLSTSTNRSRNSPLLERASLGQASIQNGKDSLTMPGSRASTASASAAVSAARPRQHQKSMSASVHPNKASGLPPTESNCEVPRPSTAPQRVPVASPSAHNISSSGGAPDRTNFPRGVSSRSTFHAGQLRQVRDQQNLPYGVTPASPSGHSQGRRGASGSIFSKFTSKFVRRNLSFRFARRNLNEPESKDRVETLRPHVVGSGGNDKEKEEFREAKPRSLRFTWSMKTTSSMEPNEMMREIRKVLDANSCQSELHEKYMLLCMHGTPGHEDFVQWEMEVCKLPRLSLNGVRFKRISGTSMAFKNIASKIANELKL

SMILES | inhibition [1] [%] | inhibition [2] [%] | inhibition [3] [%] | inhibition [4] [%] | inhibition [5] [%] | inhibition [6] [%] | inhibition [7] [%] | inhibition [8] [%] | inhibition [9] [%] | inhibition [10] [%] | inhibition [11] [%] | inhibition [12] [%] | inhibition [13] [%] | inhibition [14] [%] | inhibition [15] [%] | inhibition [16] [%] | inhibition [17] [%] | inhibition [18] [%] | inhibition [19] [%] | inhibition [20] [%]
CC1=C(C(=O)Nc2cc(Cl)c3[nH]ncc3c2)C(c2ccc(C(F)(F)F)cc2)CC(=O)N1 (stereo not given) | 5.38 | -0.35 | 0.16 | 3.83 | 6.61 | 3.02 | 4.01 | 0.67 | 0.15 | 0.31 | -0.24 | -0.23 | -0.25 | 1.37 | 2.73 | 4.89 | 8.58 | 4.56 | 11.8 | 2.77
COc1cccc(-c2c[nH]c3c(N/N=C/c4ccncc4)ncnc23)c1 | 5.48 | 0.94 | -0.58 | 3.01 | 12.1 | 3.45 | 1.52 | 1.65 | 5.38 | -0.12 | 1.1 | 0.71 | 2.78 | 0.16 | -1.66 | 10.7 | 48.9 | 28.6 | 67.4 | 3.26
CCn1c(-c2nonc2N)nc2ccccc21 | 2.79 | 1.01 | 0.51 | 2.03 | 2.71 | 3.71 | 0.96 | 0.21 | 4.54 | -0.12 | 1.82 | -0.8 | 10.7 | 0.58 | -0.74 | 7.25 | 7.65 | 9.3 | 1.28 | 3.25
NS(=O)(=O)c1ccc(N/N=C2\C(=O)Nc3ccc4ncccc4c32)cc1 | 35.3 | -0.19 | -1.87 | 11.2 | 50 | 3.72 | 14.1 | 1.89 | 15.9 | 1.2 | 9.88 | 1.09 | 12.5 | 1.52 | 8.94 | 2.74 | 31.3 | -0.54 | 31.6 | 7.16
COc1cc(/C=N/Nc2ncnc3[nH]ncc23)ccc1O | 17.5 | -0.24 | 1.75 | 4.58 | 16.6 | 4.03 | 8.53 | 1.55 | 10.9 | 0.15 | 4.24 | 2.9 | 21.5 | 1.2 | 2.2 | 2.8 | 26.7 | 8.34 | 33.1 | 4.18
CNC(=O)c1cncc(/C=C/c2ccccc2Cl)c1 | 0.58 | 1.8 | 4.02 | -1.06 | 2.44 | 1.88 | 5.64 | 0.54 | 0.89 | 0.13 | 0.04 | 3.4 | 5.1 | 0.27 | 1.73 | 2.02 | 25.6 | 2.24 | 8.3 | 0.45
CCn1c(-c2nonc2N)nc2cnc(Oc3cccc(NC(=O)c4ccc(N(C)C)cc4)c3)cc21 | 11 | -0.49 | 1.54 | -0.31 | 2.21 | 1.21 | -0.74 | 0.69 | 8.74 | -0.19 | 1.39 | -0.12 | 1.67 | 0.33 | -1.26 | 1.57 | 2.47 | 4.79 | 4.74 | 0.53
[O-][S+]1CCN(Cc2ccc(-c3ccc4ncnc(Nc5ccc(OCc6cccc(F)c6)c(Cl)c5)c4c3)o2)CC1 | 2.61 | 0.34 | 0.46 | 5.93 | 8.77 | 7.01 | 6.77 | 0.76 | 2.24 | 0.73 | 0.11 | 0.21 | 1.34 | 2 | 2.05 | 5.68 | 12.1 | 8.92 | 10.4 | 5.39
O=S(=O)(CCNCc1ccc(-c2ccc3ncnc(Nc4ccc(OCc5cccc(F)c5)c(Cl)c4)c3c2)o1)c1ccccc1 | -0.14 | -0.06 | 0.32 | 5.41 | 9.29 | 7.91 | 7.71 | -0.13 | 1.9 | 0.44 | 0.58 | -0.16 | 1.33 | 2.07 | 2.09 | 3.17 | 9.64 | 2.1 | 6.58 | 4.82
Fc1ccc(-c2cc(-c3c[nH]nc3-c3ccccn3)ccn2)cc1 | -2.56 | -0.42 | 0.53 | 5.71 | 9.03 | 5.07 | 8.42 | -0.17 | 0.76 | 0.19 | -1.45 | -0.42 | 1.85 | 2.19 | 4.27 | 3.49 | 8.52 | 7.67 | 8 | 0.43
CCc1nn2ncccc2c1-c1ccnc(NC2CC2)n1 | 1.56 | 1.03 | 0.63 | 1.42 | 2.68 | 2.15 | 3.73 | 0.19 | 1.72 | 0.29 | 1.22 | 0.67 | 4.22 | 0.66 | 1.12 | 0.6 | 7.84 | 0.42 | 2.21 | 2.11
CNC(=O)c1cccc(C#Cc2cncnc2Nc2ccc(OCc3cccc(F)c3)c(Cl)c2)c1 | -2.06 | 0.44 | 0.79 | -2.47 | 2.19 | 2.39 | 3.44 | 0.55 | 0.54 | 0.37 | -1.75 | 0.69 | 2.29 | 0.27 | 1.49 | 2.11 | 3.26 | -1.57 | -1.75 | -0.71
Nc1ncc(-c2cccc(S(N)(=O)=O)c2)c2scc(-c3ccc(F)c(Cl)c3)c12 | 2.5 | 0.62 | 1.05 | 4.52 | 5.24 | 6.23 | 6.66 | 0.81 | 0.67 | 0.52 | 0.78 | 1.11 | 0.91 | 1.73 | 1.77 | 20.4 | 61 | 9.17 | 28.8 | 3.75
